Assay results: PubChem BioAssay AID652190 (Johns Hopkins Ion Channel Center, 2013)
Calls of active or inactive are those of the source.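 How the source made its calls: active means peak inhibition above 30% at some tested dose, together with a fitted dose response curve; inactive means no inhibition at all doses, or no curve obtained.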

These molecules were tested against Inward rectifier potassium channel 2 (Mus musculus) (UniProt P35561) (assay: off-target blockade of inward rectifier Kir2.1 – cell-based, FluxOR thallium flux, HEK293, CRC, selectivity assay for TASK1 inhibitor project, SAR follow-up (AID 652190)). Details: Kir2.1-expressing cells; series mostly up to 30 µM; fluorescence ratio, lower = inhibition: at the top concentration.
Chain of Inward rectifier potassium channel 2 (Mus musculus) (P35561 whole entry, looked up): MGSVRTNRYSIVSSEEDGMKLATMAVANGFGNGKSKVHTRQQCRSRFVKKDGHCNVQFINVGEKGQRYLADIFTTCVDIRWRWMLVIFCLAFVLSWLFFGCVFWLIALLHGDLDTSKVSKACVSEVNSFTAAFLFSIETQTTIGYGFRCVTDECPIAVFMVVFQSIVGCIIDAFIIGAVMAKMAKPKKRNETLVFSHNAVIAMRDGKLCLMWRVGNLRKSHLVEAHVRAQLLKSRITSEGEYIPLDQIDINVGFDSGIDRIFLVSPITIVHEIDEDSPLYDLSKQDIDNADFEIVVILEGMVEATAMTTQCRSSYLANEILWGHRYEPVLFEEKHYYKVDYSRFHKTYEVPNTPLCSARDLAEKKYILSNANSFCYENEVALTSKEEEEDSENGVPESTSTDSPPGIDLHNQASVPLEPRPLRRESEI

Fluorescence ratio, lower = inhibition, inactive:
COc1ccccc1C(=O)Nc1cc(NC(=O)c2ccccc2C(C)C)ccc1F 1.84
CC(C)Oc1ccccc1C(=O)Nc1cccc(NC(=O)c2ccccc2OC(F)(F)F)c1 1.86
COc1ccc(CC(=O)NCc2ccccc2-c2ccccc2C(=O)NCc2ccc(F)cc2F)cc1 1.35
COc1ccc(F)cc1C(=O)Nc1cccc(NC(=O)c2cccc(C)c2)c1 1.44
CC(C)c1ccccc1C(=O)Nc1cccc(NC(=O)c2ccccc2OC(F)(F)F)c1 1.83
COc1c(F)cccc1C(=O)Nc1cccc(NC(=O)c2cccc(C)c2)c1 1.33
COc1ccccc1C(=O)Nc1cccc(NC(=O)c2cccc3ccccc23)c1 1.82
Cc1cccc(C(=O)Nc2cccc(NC(=O)c3cccc(F)c3)c2)c1 1.4
COc1cnccc1C(=O)Nc1cccc(NC(=O)c2cccc(C)c2)c1 1.23
CCCC(=O)C1CCN(c2ncnc3c2CN(C(=O)c2ccc(-c4ccccc4)cc2)CC3)CC1 1.51
COc1ccccc1C(=O)Nc1cc(NC(=O)c2cccc(C)c2)ccc1F 1.34
